Data from PubChem BioAssay (NCATS).
Results filed as inconclusive are left out. A call without a number means that no potency is given here. Some structures have more than one record in an assay (separate samples or runs), and their calls can disagree. Active and inactive are the calls of the source. Unless noted, calls come from the whole dose curve; as a rule, active = well fitted curve in the direction sought with a large enough effect; inconclusive = small, poorly fitted or top-dose-only effect, or another doubt; inactive = no such curve, though single readings can be large; an effect the other way counts as inactive or inconclusive.

Assays:
[1] = NFAT Signaling Pathway (AID 444; active = well fitted curve in either direction with a large enough effect, not every such curve was filed as active;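 note: carbachol stimulus at about its EC50 of 1 µM final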); details: Jurkat NFAT-bla M1, carbachol, beta-lactamase ratio, 5 h; at 17.2 µM (top of the series) unless noted
Method in brief: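 Read-out: CCF4 FRET ratio (460 nm/530 nm) after 1 h RT dye loading, used for %activity and AC50 from titration series. Cells: Jurkat NFAT-β-lactamase/M1 line, treated with compound plus 1 uM carbachol for 5 h, 37 °C.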

[2] = molecular target: Pyruvate kinase PKM (Homo sapiens) (UniProt P14618); experiment: qHTS Assay for Inhibitors of Human Muscle Pyruvate Kinase (AID 958)
Sequence of Pyruvate kinase PKM (Homo sapiens) (P14618 whole entry, looked up): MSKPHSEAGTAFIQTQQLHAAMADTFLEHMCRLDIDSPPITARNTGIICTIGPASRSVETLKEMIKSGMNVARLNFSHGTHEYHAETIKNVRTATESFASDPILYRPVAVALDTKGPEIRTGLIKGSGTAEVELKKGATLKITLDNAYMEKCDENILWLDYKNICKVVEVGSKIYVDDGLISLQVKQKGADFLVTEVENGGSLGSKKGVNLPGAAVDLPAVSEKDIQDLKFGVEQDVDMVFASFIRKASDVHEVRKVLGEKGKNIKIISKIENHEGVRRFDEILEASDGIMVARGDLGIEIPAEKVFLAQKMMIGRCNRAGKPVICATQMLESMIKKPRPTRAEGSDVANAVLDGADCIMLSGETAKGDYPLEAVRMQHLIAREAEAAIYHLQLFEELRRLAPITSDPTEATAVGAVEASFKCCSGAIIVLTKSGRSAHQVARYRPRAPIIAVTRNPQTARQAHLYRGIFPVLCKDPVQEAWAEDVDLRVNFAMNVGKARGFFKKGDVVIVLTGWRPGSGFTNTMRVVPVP
Method in brief: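 A coupled luminescent readout tracked ATP made from ADP by purified PKM2. Final conditions included 0.1 nM enzyme, PEP and ADP at 0.5 and 0.1 mM, pH 7.2 imidazole buffer with BSA, and a one-hour room-temperature reaction.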

[3] = qHTS Assay for Identification of Small Molecule Agonists for Thrombopoietin (TPO) Signaling Pathway (AID 917)
Method in brief: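 Cell-based luciferase reporter screen. Mouse Ba/F3 line stably expressing human TPO receptor; IL-3 removed overnight before plating. Co-treatment with compound and EC50 TPO (26 pM), 24 hrs at 37 C, then luminescence.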

[4] = molecular target: Tumor susceptibility gene 101 protein (Homo sapiens) (UniProt Q99816); experiment: qHTS Assay for Iinhibitors of HIV-1 Budding by Blocking the Interaction of PTAP/TSG101: Hit Validation (AID 651600); note: nearly all actives have a fitted effect of over 70% in size
Sequence of Tumor susceptibility gene 101 protein (Homo sapiens) (Q99816 whole entry, looked up, the tested form may be a part): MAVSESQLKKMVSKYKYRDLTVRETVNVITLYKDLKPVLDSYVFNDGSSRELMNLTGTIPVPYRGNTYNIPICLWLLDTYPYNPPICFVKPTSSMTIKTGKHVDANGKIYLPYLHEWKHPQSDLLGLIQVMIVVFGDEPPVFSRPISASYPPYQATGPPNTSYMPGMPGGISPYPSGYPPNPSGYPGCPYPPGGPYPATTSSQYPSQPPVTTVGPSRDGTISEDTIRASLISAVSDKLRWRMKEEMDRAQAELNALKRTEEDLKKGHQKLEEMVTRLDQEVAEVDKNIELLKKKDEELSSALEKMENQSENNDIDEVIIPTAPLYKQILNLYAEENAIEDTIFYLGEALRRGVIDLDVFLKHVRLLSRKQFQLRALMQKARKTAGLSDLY
Method in brief: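 Compounds are added to the Tsg101 binding domain (10 uM final) in pH 7.5 HEPES buffer. FITC-PTAP peptide follows at 50 nM final. After 20 min at r.t., polarized FITC emission is measured.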

[5] = qHTS Assay for Identification of Small Molecule Antagonists for NFkB Signaling Pathway (AID 895; active = well fitted inhibition curve with a large enough effect in the signal ratio, with a control signal flat, not every such curve was filed as active; the % refers to the signal ratio; note: potency is the fitted concentration of half-maximal effect)
Method in brief: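 Beta-lactamase reporter read-out (460 and 530 nm emission ratio, 405 nm excitation, 2 hrs substrate loading RT) after 5 hr stimulation with 10 pM TNF alpha in compound-treated NFkB-bla ME-180 cells in low-serum medium.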

[6] = molecular target: DNA dC->dU-editing enzyme APOBEC-3G (Homo sapiens) (UniProt Q9HC16); experiment: qHTS for inhibitors of Vif-A3G interactions: Validation (AID 588379)
Sequence of DNA dC->dU-editing enzyme APOBEC-3G (Homo sapiens) (Q9HC16 whole entry, looked up): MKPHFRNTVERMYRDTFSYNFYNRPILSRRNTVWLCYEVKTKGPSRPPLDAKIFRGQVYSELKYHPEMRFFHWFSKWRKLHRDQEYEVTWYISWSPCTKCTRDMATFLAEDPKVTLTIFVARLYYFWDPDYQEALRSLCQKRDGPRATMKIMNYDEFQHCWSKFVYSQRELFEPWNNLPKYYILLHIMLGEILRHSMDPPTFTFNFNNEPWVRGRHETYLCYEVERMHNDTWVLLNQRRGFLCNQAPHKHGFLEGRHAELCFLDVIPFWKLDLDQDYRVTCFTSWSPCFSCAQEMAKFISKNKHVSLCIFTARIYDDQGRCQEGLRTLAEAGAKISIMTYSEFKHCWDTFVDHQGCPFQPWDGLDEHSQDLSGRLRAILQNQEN
Method in brief: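 Yellow fluorescence (Ex 488, Em 500-530) of Vif-coexpressing HeLa A3G-eYFP cells, scanned by Acumen cytometer, reports blocked A3G degradation. Cells plated at 700/well overnight at 37 deg C before compound addition, then a further overnight compound incubation at 37 deg C.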

[7] = qHTS assay to identify small molecules that stimulate interleukin-8 (IL-8) secretion (AID 651758; active = well fitted activation curve with a large enough effect in the signal ratio; the % refers to the signal ratio; note: potency is the fitted concentration of half-maximal effect)
Method in brief: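 Secreted IL-8 measured homogeneously by TR-FRET (two labelled anti-IL-8 antibodies, 1-3 h at room temperature) after a 16 h, 37 C compound treatment of THP-1 cells at 2000 cells/well.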

[8] = molecular target: Androgen receptor (Homo sapiens) (UniProt P10275); experiment: qHTS assay for small molecule agonists of androgen receptor signaling (AID 588515; active = well fitted curve in the direction sought with a large enough effect in the signal ratio, with a control signal flat; the % refers to the signal ratio); details: AR-UAS-bla HEK293, beta-lactamase ratio, agonist 16 h; stronger effect = higher value
Sequence of Androgen receptor (Homo sapiens) (P10275 whole entry, looked up): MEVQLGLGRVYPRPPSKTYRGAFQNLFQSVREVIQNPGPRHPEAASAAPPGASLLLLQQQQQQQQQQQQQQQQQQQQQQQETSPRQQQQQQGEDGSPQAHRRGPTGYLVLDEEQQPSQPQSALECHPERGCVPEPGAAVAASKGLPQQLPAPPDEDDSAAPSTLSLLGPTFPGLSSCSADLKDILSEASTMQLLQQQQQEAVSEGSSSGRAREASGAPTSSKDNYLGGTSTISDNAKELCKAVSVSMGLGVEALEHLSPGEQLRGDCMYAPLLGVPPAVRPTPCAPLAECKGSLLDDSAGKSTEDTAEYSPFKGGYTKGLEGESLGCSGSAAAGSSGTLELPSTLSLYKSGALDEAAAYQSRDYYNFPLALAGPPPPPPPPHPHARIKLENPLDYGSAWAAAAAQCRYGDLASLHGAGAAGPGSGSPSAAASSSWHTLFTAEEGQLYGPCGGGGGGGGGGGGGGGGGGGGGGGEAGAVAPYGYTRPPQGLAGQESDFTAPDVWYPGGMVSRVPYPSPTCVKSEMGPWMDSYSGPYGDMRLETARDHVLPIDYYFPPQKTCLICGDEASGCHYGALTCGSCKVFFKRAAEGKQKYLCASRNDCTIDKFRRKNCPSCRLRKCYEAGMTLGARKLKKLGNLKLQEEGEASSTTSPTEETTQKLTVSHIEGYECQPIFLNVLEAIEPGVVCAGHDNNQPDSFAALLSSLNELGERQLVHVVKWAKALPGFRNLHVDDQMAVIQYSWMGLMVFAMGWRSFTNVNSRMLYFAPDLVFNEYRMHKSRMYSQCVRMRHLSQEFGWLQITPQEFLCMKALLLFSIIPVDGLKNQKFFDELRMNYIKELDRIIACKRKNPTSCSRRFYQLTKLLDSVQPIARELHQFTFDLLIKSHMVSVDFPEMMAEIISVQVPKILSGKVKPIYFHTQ
Method in brief: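 Stimulation of an AR-responsive β-lactamase reporter in GripTite HEK293 cells was measured after 16 h compound exposure at 37 °C, via CCF4 fluorescence after 2 h RT. EC50 from Hill fits, normalized to R1881 at 30 nM.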

[9] = molecular target: Androgen receptor (Homo sapiens) (UniProt P10275); experiment: qHTS assay for small molecule antagonists of androgen receptor signaling (AID 588516; active = well fitted curve in the direction sought with a large enough effect in the signal ratio, with a control signal flat, not every such curve was filed as active; the % refers to the signal ratio; note: potency is the fitted concentration of half-maximal effect)
Method in brief: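 Cells were plated and incubated 5 h, compounds added in titration, then R1881 (10 nM final) as agonist. After 16 h at 37 C, CCF4 substrate was loaded for 2 h at room temperature and fluorescence measured.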

[10] = Confirmation and Secondary Assay for Modulators of Hemoglobin Beta Chain Splicing at IVS2 654 locus (AID 910);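 note: HeLa cells stably carrying EGFP split by mutant beta-globin IVS2-654 intron; per-well total GFP intensity by laser scanning cytometry after 2-day treatment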
Method in brief: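 Readout: per-well total peak green fluorescence (488 nm ex, 500–520 nm em) from objects 5–250 µm, reflecting correct splicing of an EGFP-654 reporter. Compounds were applied for 2 days at 37 °C to overnight-plated HeLa EGFP-654 cells; controls were DMSO and 500 nM IVS2-654 PNA.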

[11] = Confirmation and Secondary Assay for Modulators of Hemoglobin Beta Chain Splicing at IVS2 705 locus (AID 930);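 note: HeLa cells stably expressing the EGFP-705 splicing reporter; GFP fluorescence per well restored by corrected splicing of the IVS2-705 intron in EGFP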
Method in brief: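 First, HeLa EGFP-705 cells are seeded at 500/well in Optimem with 2% FCS and left overnight. Next, compound or DMSO is added for 2 days. Finally wells are laser-scanned and total peak GFP intensity scored.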

COc1ccc2c(c1OC)C(=O)OC2c1c(O)n(C2CCCCC2)c(=O)[nH]c1=O (stereo not given)
activity change, negative = inhibition [1]: -3.36% (inactive)

N[C@@H](Cc1cc(O)c(O)cc1O)C(=O)O
activity change, negative = inhibition [1]: 3.11% [at 38 µM] (inactive)
Potency [2]: inactive

CCCCCC[C@H]1C(=O)O[C@H](C)[C@H](NC(=O)c2cccc(NC=O)c2O)C(=O)O[C@@H](C)[C@H]1OC(=O)CC(C)C
activity change, negative = inhibition [1]: -34.3% (inactive)

CN1[C@@H]2CC[C@H]1CC(O[C@@H](c1ccccc1)c1ccccc1N)C2 (stereo not given in full)
outcome [3]: inactive

CN1CC=C2C(C#N)=C(N)C(C#N)(C#N)C(c3ccncc3)C2C1 (stereo not given)
Potency [4]: inactive

NC(=O)c1ccc(OC[C@H](O)CN2CC=C(c3ccc(F)cc3)CC2)cc1
Potency [5]: inactive

CC[C@]1(O)C(=O)OCc2c1cc1n(c2=O)Cc2cc3ccccc3nc2-1
outcome [6]: inactive

C[C@]1(C(=O)O)[C@@H]2CC[C@@H](O2)[C@@]1(C)C(=O)O
Potency [5]: 6.31 µM (active)

c1cc2cc(c1)C[n+]1ccc(c3ccccc31)NCc1ccc(cc1)CNc1cc[n+](c3ccccc13)C2
outcome [6]: inactive

C[C@]12Cc3cn4c(nc3C=C1CC[C@H]1[C@@H]2CC[C@@]2(C)[C@H]1CC[C@@]2(O)C#N)nc1ccccc14
Potency [2]: inactive

Ic1ccccc1CN[C@@H]1C2CCN(CC2)[C@H]1C(c1ccccc1)c1ccccc1
activity change, negative = inhibition [1]: -6.46% [at 38 µM] (inactive)

CCCN1CCC[C@H](c2cccc(C#N)c2)C1
outcome [3]: inactive

C[C@@H](Cc1cccc(C(F)(F)F)c1)NCCCc1ccccc1
outcome [6]: inactive

C(=NC1CCCCC1)=NC1CCCCC1
Potency [7]: 53.1 µM (active)

COP(=O)(OC)O/C(=C\Cl)c1cc(Cl)c(Cl)cc1Cl
activation [8]: -13% (inactive)
Potency [7]: inactive

CN(CCc1ccc(Cl)c(Cl)c1)[C@H]1CCCC[C@H]1N1CCCC1
outcome [6]: inactive

O=[N+]([O-])c1cc(C(F)(F)F)cc([N+](=O)[O-])c1Cl
Potency [7]: inactive

O=C1C2(Cl)C3(Cl)C4(Cl)C(Cl)(Cl)C5(Cl)C3(Cl)C1(Cl)C5(Cl)C24Cl (stereo not given)
activation [8]: 0.62% (inactive)
Potency [9]: 44.7 µM (active) and inactive

Oc1c(Br)c(Br)c(Br)c(Br)c1Br
Potency [9]: inactive

OC(c1ccc(Cl)cc1)(c1ccc(Cl)cc1)C(Cl)(Cl)Cl
Potency [7]: inactive

N#CC(Cl)Cl
activation [8]: 16.6% (inactive)
Potency [9]: inactive

ClC1=C(Cl)C2(Cl)C3C(Cl)C(Cl)CC3C1(Cl)C2(Cl)Cl (stereo not given)
activation [8]: -9.52% (inactive)
Potency [7]: 42.2 µM (active)

O=[N+]([O-])C(Br)Br
activation [8]: 6.33% (inactive)
Potency [9]: inactive

Oc1cc2c(cc1O)[C@H]1c3ccccc3CN[C@@H]1CC2
Potency [5]: 6.31 µM (active)
Potency [2]: inactive

C[C@@H]1O[C@@H](O[C@H]2C[C@@H](O)[C@]3(CO)[C@@H]4[C@@H](O)C[C@]5(C)[C@H](C6=CC(=O)OC6)CC[C@@]5(O)[C@H]4CC[C@@]3(O)C2)[C@H](O)[C@H](O)[C@@H]1O
outcome [3]: inactive

COc1ccc2c(c1O)-c1c(OC)c(OC)cc3c1[C@@H](C2)N(C)CC3
Potency [10]: inactive
outcome [11]: inactive

C[C@@H]1O[C@@H](O[C@H]2C[C@@H](O)[C@]3(CO)[C@@H]4[C@@H](O)C[C@]5(C)[C@H]([C@@H]6COC(=O)C6)CC[C@@]5(O)[C@H]4CC[C@@]3(O)C2)[C@H](O)[C@H](O)[C@@H]1O
outcome [3]: inactive
